Source: PubChem BioAssay (NCATS)
Records with an inconclusive call do not appear. Unless noted, calls follow the shape of the dose curve; as a rule, active = well fitted curve in either direction with a large enough effect (not every such curve was filed as active); inconclusive = small, poorly fitted or top-dose-only effect, or another doubt; inactive = flat fitted curve, though single readings scatter.

Key:
[1] = AP1 Signaling Pathway (AID 357); conditions: ME-180 AP-1-bla reporter, EGF-induced, beta-lactamase ratio, 5 h; at 17.2 µM (top of the series) unless noted; also: % is scaled to controls: 0 for no effect and ±100 for the full control effect
In short: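 AP-1-bla ME-180 cells with beta-lactamase reporter under AP-1 response element, stimulated with EC50 EGF; compounds titrated, 5 hours at 37 degrees Celsius. CCF4 read at 460/530 nm ratio; positive and negative modulators judged by AC50.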

[2] = NFAT Signaling Pathway (AID 444); conditions: Jurkat NFAT-bla M1, carbachol, beta-lactamase ratio, 5 h; at 17.2 µM (top of the series) unless noted;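 also: carbachol stimulus at about its EC50 of 1 µM final; % is scaled to controls: 0 for no effect and ±100 for the full control effect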
In short: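 Jurkat cells carrying an NFAT-driven β-lactamase reporter and co-transfected muscarinic M1 receptor were treated with compound plus carbachol (1 uM final, an EC50 level) for 5 h at 37 °C. CCF4 loading followed for 1 h at RT; 460/530 nm ratio gave %activity.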

[3] = Stat Signaling Pathway (AID 446); conditions: ME-180 SIE beta-lactamase reporter, IL-6 stimulated, 5 h; at 17.2 µM (top of the series) unless noted;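 also: ME-180 cervical cancer cells given 40 pM IL-6 alongside compound; SIE-controlled beta-lactamase reporter measured as 460/530 nm FRET emission ratio; % is scaled to controls: 0 for no effect and ±100 for the full control effect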
In short: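 ME-180 cells carrying a SIE-driven beta-lactamase reporter are stimulated with 40 pM IL-6 for 5 h at 37C in the presence of compound. The 460/530 nm FRET substrate ratio is read after 2.5 h at RT. Data are normalised to 300 pM IL-6 and to 125 nM JAK inhibitor controls.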

[4] = molecular target: Glucocorticoid receptor (Homo sapiens) (UniProt P04150); experiment: GR-GFP Redistribution (AID 450;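 active = compounds whose dose series gives a full or clear partial fitted curve of increased nuclear translocation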; also: potency is read from the fitted curve at half-maximal effect)
Glucocorticoid receptor (Homo sapiens), sequence (P04150 whole entry, looked up): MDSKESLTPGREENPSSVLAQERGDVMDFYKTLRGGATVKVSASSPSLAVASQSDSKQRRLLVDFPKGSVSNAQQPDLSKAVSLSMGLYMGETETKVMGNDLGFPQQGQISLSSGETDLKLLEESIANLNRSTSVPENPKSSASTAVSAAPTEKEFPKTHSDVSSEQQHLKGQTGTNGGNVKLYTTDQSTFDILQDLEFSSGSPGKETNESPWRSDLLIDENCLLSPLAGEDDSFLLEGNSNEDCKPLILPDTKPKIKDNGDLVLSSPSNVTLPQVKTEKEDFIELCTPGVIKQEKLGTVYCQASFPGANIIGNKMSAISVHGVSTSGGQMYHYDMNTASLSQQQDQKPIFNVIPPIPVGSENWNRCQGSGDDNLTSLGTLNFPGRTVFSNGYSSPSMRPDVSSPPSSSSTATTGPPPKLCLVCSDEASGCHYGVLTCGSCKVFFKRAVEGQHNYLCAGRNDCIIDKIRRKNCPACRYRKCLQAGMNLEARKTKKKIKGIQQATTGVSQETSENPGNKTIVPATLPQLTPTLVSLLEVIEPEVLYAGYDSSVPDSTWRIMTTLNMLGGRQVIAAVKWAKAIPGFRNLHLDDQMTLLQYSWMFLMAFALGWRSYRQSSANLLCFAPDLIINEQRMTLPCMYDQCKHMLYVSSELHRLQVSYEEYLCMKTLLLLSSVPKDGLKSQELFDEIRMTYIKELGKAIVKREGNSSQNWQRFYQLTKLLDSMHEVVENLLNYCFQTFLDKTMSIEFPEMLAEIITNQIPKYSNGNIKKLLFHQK

CCN(CC)CCN1C(=O)C(=O)/C(=C(/O)c2ccc(C)cc2)C1c1cccnc1 (configuration not stated)
inactive: activity change, negative = inhibition [1] 4.64% | activity change, negative = inhibition [2] -5.95% | activity, negative = inhibition [3] 7.25% | Potency [4] > 20.6 µM

COc1cccc(-c2nnc3sc(-c4ccco4)nn23)c1
inactive: activity change, negative = inhibition [1] -6.59% | activity change, negative = inhibition [2] 7.27% | activity, negative = inhibition [3] -1.01% | Potency [4] > 20.6 µM

CCCCc1nc(NCCN2CCOCC2)c(C#N)c2c1COC(C)(C)C2
inactive: activity change, negative = inhibition [1] -15.7% | activity change, negative = inhibition [2] 13.3% | activity, negative = inhibition [3] 1.05% | Potency [4] > 20.6 µM

OCCCc1nc2ccccc2n1CCc1ccccc1
inactive: activity change, negative = inhibition [1] 6.55% | activity change, negative = inhibition [2] -7.48% | activity, negative = inhibition [3] -0.378% | Potency [4] > 20.6 µM

CCOc1ccc(CCNC(=O)C(O)c2ccccc2)cc1 (configuration not stated)
inactive: activity change, negative = inhibition [1] 13% | activity change, negative = inhibition [2] 4.66% | activity, negative = inhibition [3] 18.6% | Potency [4] > 20.6 µM

COc1cccc(OC)c1-c1nn2c(-c3ccco3)nnc2s1
inactive: activity change, negative = inhibition [1] -10.9% | activity change, negative = inhibition [2] -8.25% | activity, negative = inhibition [3] -4.43% | Potency [4] > 20.6 µM

CCCCCSc1nc(O)cc(=O)[nH]1
inactive: activity change, negative = inhibition [1] -9.05% | activity change, negative = inhibition [2] 11.4% | activity, negative = inhibition [3] -6.56% | Potency [4] > 20.6 µM

CCOC(=O)N1CCN(C(=O)c2cn(CC)c3cc(N4CCN(C)CC4)c(F)cc3c2=O)CC1
inactive: activity change, negative = inhibition [1] 8.43% | activity change, negative = inhibition [2] 7.68% | activity, negative = inhibition [3] 0.507% | Potency [4] > 20.6 µM

COC(=O)C(NC(=O)c1ccccc1)(Nc1nccs1)C(F)(F)F (configuration not stated)
inactive: activity change, negative = inhibition [1] 6.27% | activity change, negative = inhibition [2] 2.67% | activity, negative = inhibition [3] 5.62% | Potency [4] > 20.6 µM

CCn1c(SCC(=O)NC2CCCCC2C)nnc1-c1ccc(OC)cc1 (configuration not stated)
inactive: activity change, negative = inhibition [1] -8.83% | activity change, negative = inhibition [2] 19.9% | activity, negative = inhibition [3] -7.61% | Potency [4] > 20.6 µM

CCOC(=O)CSc1nc(NC#N)nc(N(CC)CC)n1
inactive: activity change, negative = inhibition [1] 8.62% | activity change, negative = inhibition [2] -5.47% | activity, negative = inhibition [3] -5.41% | Potency [4] > 20.6 µM

N/C(CCN1CCCCC1)=N/O
inactive: activity change, negative = inhibition [1] 8.61% | activity change, negative = inhibition [2] -6.23% | activity, negative = inhibition [3] 2.5% | Potency [4] > 20.6 µM

CC(C)(C)C1=Nn2c(nnc2-c2ccco2)SC1
inactive: activity change, negative = inhibition [1] 2.22% | activity change, negative = inhibition [2] 11.1% | activity, negative = inhibition [3] 8.01% | Potency [4] > 20.6 µM

COC(=O)c1ccc(CN(C(C)=O)c2ccccc2)o1
inactive: activity change, negative = inhibition [1] 10.5% | activity change, negative = inhibition [2] -7.2% | activity, negative = inhibition [3] 7.8% | Potency [4] > 20.6 µM

Cc1cccc(-n2ncc3c(NCCN4CCOCC4)ncnc32)c1
inactive: activity change, negative = inhibition [1] 1.48% | activity change, negative = inhibition [2] 8.91% | activity, negative = inhibition [3] 4.97% | Potency [4] > 20.6 µM

CCOC(=O)c1c(-c2cccs2)csc1NC(=O)CCCC(=O)O
inactive: activity change, negative = inhibition [1] -7.6% | activity change, negative = inhibition [2] -2.47% | activity, negative = inhibition [3] -0.962% | Potency [4] > 20.6 µM

COCCCN1C(=O)C(O)=C(C(=O)c2ccco2)C1c1ccc(Br)cc1 (configuration not stated)
inactive: activity change, negative = inhibition [1] -15.5% | activity change, negative = inhibition [2] 11.4% | activity, negative = inhibition [3] -8.56% | Potency [4] > 20.6 µM

Cn1c(=O)[nH]c2cc(Cl)cnc21
inactive: activity change, negative = inhibition [1] 7.54% | activity change, negative = inhibition [2] 3.47% | activity, negative = inhibition [3] 5.04% | Potency [4] > 20.6 µM
